The full ranking holds about 8,300 sequences; the median of “log2 fold change of degron read counts, EGFP-low vs EGFP+ sorted cells (limma voom), compound-induced degradation” is about -1.1, and the highest 2% start at about 3.2. The sample holds the highest values, similar sequences and a random draw of the others, so the mix is not that of the screen.
T1: CRBN, Q96SW2
T1 chain: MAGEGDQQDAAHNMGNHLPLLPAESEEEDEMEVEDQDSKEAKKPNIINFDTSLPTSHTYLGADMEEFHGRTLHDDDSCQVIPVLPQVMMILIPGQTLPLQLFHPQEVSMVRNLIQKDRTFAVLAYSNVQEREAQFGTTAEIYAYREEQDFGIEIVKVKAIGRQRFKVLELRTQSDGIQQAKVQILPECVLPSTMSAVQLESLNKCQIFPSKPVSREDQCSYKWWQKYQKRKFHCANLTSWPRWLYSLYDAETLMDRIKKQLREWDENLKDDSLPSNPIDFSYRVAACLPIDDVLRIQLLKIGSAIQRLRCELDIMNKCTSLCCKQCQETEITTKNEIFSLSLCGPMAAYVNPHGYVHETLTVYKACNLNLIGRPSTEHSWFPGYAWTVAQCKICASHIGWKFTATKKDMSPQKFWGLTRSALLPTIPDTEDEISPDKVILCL


Molecular target: T1, CRBN, Q96SW2
Experiment: log2 fold change of degron read counts, EGFP-low vs EGFP+ sorted cells (limma voom), compound-induced degradation; higher = more compound-induced degradation of the degron-EGFP fusion; degrons are variants of IKZF1/3 zinc finger 2; compound dose not given here
Conditions: Jurkat, 18 h
[1] = compound: compound 19 (5-tert-butyl-thalidomide)
[2] = compound: compound 22 (5-morpholino-thalidomide)
[3] = compound: compound 33 (diphenyl IMiD analogue)
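Note: pooled lentiviral library of zinc finger degron-EGFP fusions in mCherry-positive Jurkat cells, FACS-sorted after compound exposure, with degron abundance counted by next-generation sequencing.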

Sequence	log2 fold change of degron read counts [1]	log2 fold change of degron read counts [2]	log2 fold change of degron read counts [3]	log2 fold change of degron read counts (compound: thalidomide)
FICNQCGRHFTQKGNLLRHIKL [46F_47I_49N_50Q_52G_53R_54H_55F_67L_, Q9UKT9]	-2.53	-2.91	-2.85	-2.39
FRCDQCGAQFTQKGNLLRHIKL [46F_47R_49D_50Q_52G_53A_54Q_55F_67L_, Q9UKT9]	-2.54	-2.73	-1.77	-2.38
FMCEQCGASFTQKGNLLRHIKL [46F_47M_49E_50Q_52G_53A_54S_55F_67L_, Q9UKT9]	-1.6	-1.45	1.54	-0.529
FWCNQCGRCFTQKGNLLRHIKL [46F_47W_49N_50Q_52G_53R_54C_55F_67L_, Q9UKT9]	-1.48	-2.02	-1.83	-1.5
LGCEICGFICTQKGNLLRHIKL [46L_47G_49E_50I_52G_53F_54I_55C_67L_, Q9UKT9]	0.761	-0.0429	-0.436	-0.337
FACEICGARFTQKGNLLRHIKL [46F_47A_49E_50I_52G_53A_54R_55F_67L_, Q9UKT9]	3.84	2.89	-0.685	1.16
FVCEICGARFTQKGNLLRHIKL [46F_47V_49E_50I_52G_53A_54R_55F_67L_, Q9UKT9]	1.67	2.43	1.02	3.07
FLCEICGARFTQKGNLLRHIKL [46F_47L_49E_50I_52G_53A_54R_55F_67L_, Q9UKT9]	0.574	-1.16	-0.0449	2.33
FYCEICGARFTQKGNLLRHIKL [46F_47Y_49E_50I_52G_53A_54R_55F_67L_, Q9UKT9]	3.7	3.37	2.11	1.8
FQCEICGAWFTQKGNLLRHIKL [46F_47Q_49E_50I_52G_53A_54W_55F_67L_, Q9UKT9]	-1.84	-0.947	0.615	2.26
FICEICGARFTQKGNLLRHIKL [46F_47I_49E_50I_52G_53A_54R_55F_67L_, Q9UKT9]	0.817	2.66	1.57	3.04
FMCEICGARFTQKGNLLRHIKL [46F_47M_49E_50I_52G_53A_54R_55F_67L_, Q9UKT9]	-0.0205	-0.359	1.34	1.5
FRCEICGARFTQKGNLLRHIKL [46F_47R_49E_50I_52G_53A_54R_55F_67L_, Q9UKT9]	-0.586	-0.873	-0.311	0.853
FHCEICGARFTQKGNLLRHIKL [46F_47H_49E_50I_52G_53A_54R_55F_67L_, Q9UKT9]	2.72	2.42	0.44	0.706
FQCEICGARFTQKGNLLRHIKL [46F_47Q_49E_50I_52G_53A_54R_55F_67L_, Q9UKT9]	0.106	2.1	1.34	3.7
FDCEICGARFTQKGNLLRHIKL [46F_47D_49E_50I_52G_53A_54R_55F_67L_, Q9UKT9]	3.3	1.74	0.651	2.27
